Shown are actives, neighbours in structure and some others; about 10% of the full set was active somewhere.
Sfp PPTase inh: qHTS Assay for Inhibitors of Bacillus subtilis Sfp phosphopantetheinyl transferase (PPTase). Potency, µM, without a hit: largest response in the series, negative = inhibition, hits mostly inhibitors. actives 3.5% (n = 310,000). Biochemical Sfp PPTase activity, qHTS;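 note: the enzyme is Sfp with the accession as filed and its product quenches rhodamine fluorescence; potency is the fitted concentration of half-maximal effect; 0% = enzyme reaction without inhibitor and -100% = no enzyme wells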
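Reaction rates are the 30-min fluorescence difference (ex 525, em 598 nm) in wells containing 15 nM Sfp, 5 uM rhodamine-CoA and 12.5 uM BHQ-2-YbbR at pH 7.6 with 10 mM MgCl2.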
PLK1 PBD block: qHTS for Inhibitors of PLK1-PDB (polo-like kinase 1 - polo-box domain): Primary Screen; Serine/threonine-protein kinase PLK1 (Homo sapiens), P53350; Plk1 PBD binding of FITC phosphopeptide, fluorescence polarization; Potency, µM, for inactives: max response, negative = inhibition, actives largely listed as inhibitors; actives 2.8% (n = 360,000); note: potency is the fitted concentration of half-maximal effect; series mostly up to about 57 µM; nearly all actives have a fitted effect of over 65% in size
VDR inh: Inhibitors of the vitamin D receptor (VDR): qHTS. VDR-SRC2-3 peptide fluorescence polarization, 2 h. Potency, µM, inactives show max response, negative = inhibition, most hits filed as inhibitors. Vitamin D3 receptor (Homo sapiens), P11473. actives 0.93% (n = 400,000); note: potency is the fitted concentration of half-maximal effect
Target sequence (P11473 whole entry, looked up): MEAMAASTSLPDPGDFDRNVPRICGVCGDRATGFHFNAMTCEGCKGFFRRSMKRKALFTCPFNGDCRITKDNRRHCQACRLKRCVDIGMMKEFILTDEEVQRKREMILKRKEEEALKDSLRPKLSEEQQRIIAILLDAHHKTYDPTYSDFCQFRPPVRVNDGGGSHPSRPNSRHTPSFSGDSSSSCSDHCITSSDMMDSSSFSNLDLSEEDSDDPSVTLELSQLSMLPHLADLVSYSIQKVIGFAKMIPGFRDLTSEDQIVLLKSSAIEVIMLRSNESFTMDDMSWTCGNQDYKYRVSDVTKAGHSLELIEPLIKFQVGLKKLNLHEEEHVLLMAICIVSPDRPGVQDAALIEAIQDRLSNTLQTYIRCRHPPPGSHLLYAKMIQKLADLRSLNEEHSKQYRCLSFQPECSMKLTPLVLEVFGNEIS
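Fluorescence polarization assay measuring small-molecule disruption of VDR binding to the coregulator peptide SRC2-3. Compounds were pin-transferred (23 nl) into the reagent mix and incubated 2 h at room temperature before reading.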
MmCpn inh: Inhibitors of TCP-1 ring complex (TRiC) of Methanococcus maripaludis (MmCpn): qHTS; Chaperonin Mm-Cpn (Methanococcus maripaludis); purified Mm-Cpn ATPase, ADP Transcreener TR-FRET; Potency, µM (series often up to 76.9 µM), inactives show top-dose activity, negative = inhibition, usual class: inhibitors; actives 0.031% (n = 330,000); note: potency is the fitted concentration of half-maximal effect; nearly all actives have a fitted effect of over 80% in size
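Reaction buffer contained 30 mM Tris pH 7.4, 100 mM KCl, 5 mM MgCl2 and 1 mM DTT. Mm-CPN (25 nM final) hydrolysed 10 uM ATP over 30 min at 37°C; ADP was read by HTRF.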
CCT modulator: High-Throughput Screening for Modulators of Cytosolic Chaperonin Activity | purified chaperonin ATPase assay, HTRF ADP detection, 30 min | activity change, % (concentration not given with the values), hits read low | actives 0.3% (n = 360,000); in the data active = activity change below about -30%
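Nucleotide hydrolysis assay: TRiC at 20–40 nM final (set by batch activity) with 10 uM ATP, 30 min at 37 °C, in presence of 76 uM compound. Detection by competitive ADP HTRF, 30 min ambient.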
G9a inh: qHTS Assay for Inhibitors of Histone Lysine Methyltransferase G9a; Histone-lysine N-methyltransferase EHMT2 (Homo sapiens), Q96KQ7; AID 504332, 2011; actives 8.8% (n = 350,000); G9a H3K9 monomethylation, AlphaScreen, 2 h; Potency, µM (doses to about 102 µM), without a hit: top-dose activity, negative = inhibition, usual class: inhibitors; note: potency is the fitted concentration of half-maximal effect; nearly all actives have a fitted effect of over 75% in size
Target sequence (Q96KQ7 913-1193 limits assumed): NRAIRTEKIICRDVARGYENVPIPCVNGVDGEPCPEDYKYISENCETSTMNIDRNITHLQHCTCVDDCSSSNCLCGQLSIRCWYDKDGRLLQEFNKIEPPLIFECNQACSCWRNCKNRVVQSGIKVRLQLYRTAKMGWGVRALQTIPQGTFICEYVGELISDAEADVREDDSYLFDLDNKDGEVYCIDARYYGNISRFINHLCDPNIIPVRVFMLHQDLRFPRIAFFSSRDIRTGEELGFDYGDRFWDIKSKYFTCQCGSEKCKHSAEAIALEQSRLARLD
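Signal arises when biotinylated H3K9 peptide, once monomethylated, bridges streptavidin donor and antibody-captured acceptor beads. Enzyme at 20 nM was preincubated 15 min with test compounds; peptide 500 nM and SAM 20 uM then reacted for 2 h.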
* hit, by the source's call; ? = inconclusive; . = no result shown; [ ] = another dose, or the depositor's remark. Unless noted, calls come from the whole dose curve; as a rule, active = well fitted curve in the direction sought with a large enough effect; inconclusive = small, poorly fitted or top-dose-only effect, or another doubt; inactive = no such curve, though single readings can be large; an effect the other way counts as inactive or inconclusive. Unless noted, % is set by controls: 0 for no effect and ±100 for the full control effect.

SMILES	Sfp PPTase inh	PLK1 PBD block	VDR inh	MmCpn inh	CCT modulator	G9a inh
CCc1nn(CC(=O)NCCOC)c(=O)c2cc3cc(F)ccc3n12	.	.	6%	.	.	-32%[59 µM]
S=c1[nH]nc(-c2cnccn2)n1-c1ccccc1	56µM*	-3%	1%	-2%	-13	?
COc1ccc(-c2nc3ccccc3nc2-c2ccccc2)cc1OC	-25%	-10%	4%	-3%	-2	144%
COc1cc2ccccc2cc1C(=O)NC(=S)Nc1ccc(C(=O)O)cc1	-24%	30µM*	-1%	-1%	-2	?
Cc1ccc(-c2ccc(CCC(=O)O)n2-c2cccc(O)c2)cc1	6%	-10%	-14%	0%	-1	14µM*
Cc1ccc2nsnc2c1NC(=O)c1ccc(-c2cc(Cl)ccc2Cl)o1	28µM*	-8%	-6%	-3%	-3	?
Cc1oc(-c2ccc(C(=O)Nc3cccc(C(F)(F)F)c3)cc2)nc1CSc1ccccc1	.	.	4%	.	.	-1%[59 µM]
COc1cccc(N2CCN(c3ncnc4c3[nH]c3ccccc34)CC2C)c1 (stereo not drawn)	6%	.	.	-1%	.	?
CCC(=O)Nc1ccc(-c2csc(C)n2)cc1	11%	3%	1%	-3%	0	-2%
Cc1[nH]c2ccc(C(=O)NC3CCCC3)cc2c1C	.	-24%	19%	0%	-7	22%[2.33 µM]
Cc1ccc(CNC(=O)CS(=O)Cc2nc(-c3ccccc3C)oc2C)cc1 (stereo not drawn)	12%	-9%	-14%	2%	-1	50µM*
COc1cc(NC(N)=S)c(OC)cc1Cl	6%	-1%	2%	0%	-2	?
CC(=O)/C=C\c1ccccc1OC(=O)c1cc2ccccc2oc1=O	-5%	-7%	-25%	-5%	0	.
CSCC[C@H](NC(=O)c1cccs1)c1nnc2ccccn12	6%	5%	-2%	0%	-3	-1%
COC(=O)c1c(NC(=O)CCS(=O)(=O)c2ccccc2)sc2c1CCN(C)C2	-1%	-3%	3%	0%	0	?
Cc1nc(N2CCCC2)ncc1C(=O)NCc1ccc(Cl)cc1	.	.	10%	.	.	-2%[12.7 µM]
COC(=O)c1ccc(NC(=O)CSc2nc(C)cc(C)c2C(=O)Nc2ccccc2)cc1	.	.	10%	.	.	1%[59 µM]
O=C(Cn1c(=O)oc2cc(S(=O)(=O)N3CCCCCC3)ccc21)NCc1ccccc1Cl	.	.	2%	.	.	-26%[59 µM]
COC(=O)c1c(N2C(=O)CC(Sc3ncccc3C(=O)O)C2=O)sc(C)c1C (stereo not drawn)	89µM*	-15%	26%	0%	2	.
N#CCN(CC#N)C(=O)C1c2ccccc2Oc2ccccc21	9%	24µM*	-15%	-2%	-3	.
CCC(Sc1nc2cc(OC)c(OC)cc2c(=O)n1Cc1ccc(Cl)cc1)C(=O)NCCOC (stereo not drawn)	.	.	11%	.	.	8%[59 µM]
CCOC(=O)N1CCN(Cc2ccc(F)cc2F)CC1	-24%	-2%	-5%	3%	-1	11µM*
N#Cc1cc2ccccc2nc1SCC(=O)NC1CC1	-1%	-3%	16%	-8%	-3	50µM*
CCOC(=O)n1c(=O)oc2ccc(Cl)cc21	14%	-13%	-10%	0%	-3	20µM*
Cc1ccc2c(c1)N(C(=O)N1CCC(C(=O)NCc3cccs3)CC1)CC(C)O2 (stereo not drawn)	.	.	3%	.	.	11%[59 µM]
SMILES	Sfp PPTase inh	PLK1 PBD block	VDR inh	MmCpn inh	CCT modulator	G9a inh
COc1ccc(CNC(=O)CCc2nc(-c3ccc(C)cc3)no2)c(OC)c1	.	.	9%	.	.	4%[59 µM]
COc1ccc2nc(/C=N/NC(=O)[C@@H]3CCCN3C(=O)OC(C)(C)C)ccc2c1	89µM*	0%	-2%	-1%	-1	-141%[59 µM]
CC(=O)N1CCCc2cc(S(=O)(=O)NC(C(=O)NC3CCCCC3)C(C)C)ccc21 (stereo not drawn)	-2%	-13%	-17%	-19%	-2	35µM*
COC(=O)[C@@H]1C[C@H]1[C@@H](N)c1ccccc1	14%	.	.	.	.	.
Cc1ccc2cc(C(c3nnnn3C3CCCC3)N3CCN(c4ccc(F)cc4)CC3)c(=O)[nH]c2c1 (stereo not drawn)	35µM*	0%	6%	-2%	1	11µM*
COc1ccc(OC)c(CNCCNC(=O)c2ccco2)c1	-29%	.	.	-1%	.	?
O=C(Nc1nc(-c2ccccn2)cs1)C1CCCC1	?	?	-14%	0%	1	?
COc1ccc(COc2cc(-c3cccc(OC)c3)nc3ccc(NC(=O)c4cccnc4)cc23)cc1	?	-3%	-1%	-6%	1	50µM*
CCC(C(=O)N1CCN(c2ccccc2F)CC1)n1nc(C)c2sc3ccccc3c2c1=O (stereo not drawn)	.	.	5%	.	.	-10%[59 µM]
COC(=O)c1cc(NC(=O)c2ccc(C)cc2)c(=O)oc1C	-10%	-3%	-6%	1%	-2	?
CC(=O)Nc1ccc(NC(=O)C2(c3cccs3)CCOCC2)cc1	.	.	3%	.	.	7%[59 µM]
Cc1ccc(S(=O)(=O)Cc2cc(F)c([N+](=O)[O-])cc2[N+](=O)[O-])cc1	-2%	2.4µM*	-8%	0%	1	50µM*
CC1(C)CC(=O)C2=C(C1)NCN(Cc1ccc3c(c1)OCO3)C2	5%	27µM*	-8%	1%	-1	-34%
COc1cc(C2/C(=C(/O)c3ccccc3)C(=O)C(=O)N2c2ccccn2)ccc1O (stereo not drawn)	-3%	-22%	3%	-2%	-4	-30%
COCCN1Cc2cc3cc(C)ccc3nc2SC1=Nc1ccc(OC)cc1	20µM*	-1%	-11%	-2%	-2	45µM*
Cc1cccc(-c2nc3cc(NC(=O)COc4ccccc4F)ccc3o2)c1	.	.	5%	.	.	31%[59 µM]
FC(F)Oc1ccc(NC(=S)NNc2ccnc3cc(Cl)ccc23)cc1	-16%	-20%	35µM*	3%	-4	40µM*
CCCCN=C1NN=C(c2ccc(C)c(C)c2)CS1	-25%	11µM*	?	0%	-4	32µM*
Cc1ccc2c(C(=O)N3CCN(c4ccccc4)CC3)cc(-c3cccnc3)nc2c1C	10%	-1%	9%	-2%	-43*	3%[12.7 µM]
